# Data reported in PMC10668032, “Altered binding affinity of SIX1-Q177R correlates with enhanced WNT5A and WNT pathway effector expression in Wilms tumor”.
# Whole data set: some 33,000 sequences, median “e-score” near -0.053, cut for the highest 2% near 0.38. Shown is part of a subset that was picked to be rich in the highest values.
# Target: T1, SIX1 homeodomain (reference allele) (human, UniProt Q15475 108-198)
# T1 sequence: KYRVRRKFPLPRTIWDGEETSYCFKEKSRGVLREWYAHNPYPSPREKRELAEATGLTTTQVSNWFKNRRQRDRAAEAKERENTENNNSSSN
# Assay: universal protein binding microarray; Universal all-10-mer PBM (8x60K, AMADID 030236), 300 nM GST-tagged protein, Alexa Fluor 488 anti-GST; buffer, salt, pH and temperature not stated (as in Berger); high values mean tight binding
# Settings: protein: ivt; tags: N-terminal GST; dsDNA, one strand shown
# Method in brief: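 After in vitro transcription/translation, GST-tagged homeodomains were quantified against a recombinant GST standard curve by anti-GST western blot. They were then placed in duplicate at 300 nM final concentration on universal 'all 10-mer' protein binding microarrays of 8×60K format.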
row,Sequence,binding signal [E-score]
1,ACTGATCT,0.34 ± 0.0165
2,GATCAACA,0.281 ± 0.0353
3,AGATACAC,0.3801 ± 0.00099
4,AGGGATGA,0.176 ± 0.025
5,CGATCTGC,0.209 ± 0.00856
6,GGGATAGA,0.256 ± 0.0216
7,CTATCAAC,0.29 ± 0.0532
8,ATGTGGTA,0.151 ± 0.00476
9,GATAGTAC,0.212 ± 0.0174
10,AGGATACT,0.364 ± 0.0424
11,CCTAGATC,0.228 ± 0.0313
12,AACCGTAT,0.275 ± 0.0195
13,TCCTATCA,0.307 ± 0.0417
14,AGGTATCC,0.461 ± 0.0111
15,ATCACTCA,0.335 ± 0.0213
16,ATACTGCG,0.185 ± 0.0499
17,GATCGCGA,0.3375 ± 0.00196
18,CCGATAAC,0.239 ± 0.00451
19,AATATGAT,0.309 ± 0.00824
20,GAGGACAC,0.222 ± 0.0132
21,GAAAGATA,0.324 ± 0.096
22,ATCTCCCG,0.222 ± 0.0116
23,AATTGTGA,0.185 ± 0.0272

row,Sequence,binding signal [E-score]
1,AGGGATCA,0.4493 ± 0.00351
2,CGTGTATA,0.247 ± 0.0518
3,ATCTAATA,0.237 ± 0.0442
4,ATATCTAA,0.316 ± 0.0663
5,CATTGATC,0.265 ± 0.000601
6,AATCCGAT,0.3407 ± 0.0025
7,CCGGATAA,0.299 ± 0.0306
8,TATGGGGA,0.232 ± 0.0667
9,AGAGCGAT,0.159 ± 0.0536
10,CTATATCA,0.412 ± 0.033
11,GATATTGC,0.323 ± 0.0993
12,AGATCACC,0.317 ± 0.00333
13,CGGATCCC,0.399 ± 0.0592
14,CTTCGATA,0.342 ± 0.0398
15,ATACCGAC,0.341 ± 0.0139
16,GACACCTA,0.3565 ± 0.0024
17,ATACTAAG,0.209 ± 0.0591
18,GTGTCAGA,0.29 ± 0.0236
19,GGCTGATA,0.422 ± 0.00103
20,ATATGGTC,0.277 ± 0.0141
21,AATATCAT,0.381 ± 0.0478
22,ATCCGGAA,0.295 ± 0.0493
23,CAAACCCG,0.174 ± 0.0382

row,Sequence,binding signal [E-score]
1,ACGATCCG,0.425 ± 0.0168
2,ATACTAAC,0.243 ± 0.00453
3,ACACCGTC,0.262 ± 0.00999
4,GGATCGAC,0.297 ± 0.113
5,GATCCTGA,0.301 ± 0.0202
6,ATGACACC,0.4711 ± 0.00199
7,TCCGATAA,0.223 ± 0.0291
8,ATTAAATA,0.24 ± 0.0313
9,GATCATTA,0.348 ± 0.0458
10,TATCGAGA,0.293 ± 0.0133
11,ATGCATGA,0.162 ± 0.0129
12,CCCGATAG,0.205 ± 0.0789
13,ATGCGATA,0.394 ± 0.037
14,ATGCAGTG,0.153 ± 0.121
15,CAATACCG,0.354 ± 0.0156
16,CTTGATCA,0.218 ± 0.037
17,ACCGGTAT,0.37 ± 0.0044
18,ACTGATCA,0.181 ± 0.00344
19,CAGATGAG,0.203 ± 0.0236
20,TATTCTCA,0.19 ± 0.0783
21,CAAGATAC,0.349 ± 0.0341
22,ATACTTTG,0.253 ± 0.096
23,ATACGACG,0.191 ± 0.00652

row,Sequence,binding signal [E-score]
1,CCGGACAC,0.192 ± 0.0231
2,ACTATCCA,0.241 ± 0.0211
3,ATTACCCC,0.177 ± 0.0101
4,CCGGATCA,0.454 ± 0.013
5,CTATATCC,0.366 ± 0.00388
6,GCCTATAA,0.161 ± 0.0675
7,GAGATACC,0.44068 ± 0.000332
8,ATAGTCTC,0.151 ± 0.0259
9,CCATCTCG,0.166 ± 0.114
10,ATACCTGA,0.3668 ± 0.00206
11,AAGGTATA,0.272 ± 0.131
12,ATTGAGAC,0.212 ± 0.0411
13,ATATCGTC,0.382 ± 0.0428
14,ATACTGGA,0.325 ± 0.00489
15,CGATCTTA,0.197 ± 0.0344
16,ATCGGTGA,0.232 ± 0.0224
17,ATATGATG,0.202 ± 0.0156
18,ATTATCCG,0.351 ± 0.0414
19,TATCTGAA,0.153 ± 0.0196
20,ACGGATCA,0.43 ± 0.0139
21,AAAAGTAT,0.204 ± 0.154
22,AGGATATG,0.421 ± 0.00759
23,CCGCTATC,0.304 ± 0.0394

row,Sequence,binding signal [E-score]
1,CCCGATCC,0.366 ± 0.0566
2,ATTATGTG,0.171 ± 0.0412
3,ACCGCTAT,0.216 ± 0.0322
4,ACGGTATC,0.461 ± 0.00576
5,CACGTATA,0.304 ± 0.0586
6,ATACGGTA,0.405 ± 0.0105
7,ATACCTCC,0.403 ± 0.0208
8,GTACACCA,0.233 ± 0.039
9,CATACCCC,0.258 ± 0.054
10,GCCTATCA,0.289 ± 0.00848
11,GCGTCTCA,0.209 ± 0.0176
12,ATCGTGTC,0.274 ± 0.0122
13,GTATCGGA,0.451 ± 0.0142
14,GATCAATA,0.291 ± 0.0232
15,TATTATCA,0.187 ± 0.0898
16,AGATACCG,0.37 ± 0.00507
17,AGATCACA,0.255 ± 0.00822
18,GATATTCA,0.232 ± 0.0803
19,GTATCACA,0.476 ± 0.00651
20,CAAGGGGA,0.165 ± 0.0484
21,AGTATACC,0.389 ± 0.0206
